Source: PubChem BioAssay (EPA / NIEHS)
Several values for one entry are separate records, joined by “and”; a condition that tells them apart may be missing. Equal entries are not always repeated. Inconclusive results are not listed. Some structures have more than one record in an assay (separate samples or runs), and their calls can disagree. Activity calls are given as the source filed them. The calls were made as follows, unless noted: active = hit-call score of the fitted dose curve at least 0.9, where 1 is the maximum; inconclusive = response in the unintended direction; inactive = score below 0.9.

Key:
[1] = biological target: human Peroxisome Proliferator-activated Receptor delta (PPARd), PPARD (gene 5467) (UniProt Q03181); assay: ATG_PPARd_TRANS: Attagene TRANS-FACTORIAL HepG2 Assay for human Peroxisome Proliferator-activated Receptor delta (PPARd) (AID 2283002)
Method in brief: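 HepG2 cells transiently transfected with multiplexed GAL4-UAS reporter units and exogenous chimeric NR-Gal4 proteins; 24 h compound exposure. Reporter mRNA measured by RT-PCR, 6-FAM labelling, HpaI digestion and capillary electrophoresis; gain of signal versus DMSO.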

[2] = biological target: human Retinoic Acid Receptor beta (RARb), RARB (gene 5915) (UniProt P10826); assay: ATG_RARb_TRANS: Attagene TRANS-FACTORIAL HepG2 Assay for human Retinoic Acid Receptor beta (AID 2283004)
Method in brief: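 Readout is reporter mRNA induction: RNA reverse-transcribed, PCR-amplified, FAM-labelled, HpaI-cut and resolved by capillary electrophoresis. Transiently transfected HepG2 cells carrying exogenous NR–Gal4 chimeras were dosed for 24 h; activity fitted upward relative to DMSO.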

[3] = biological target: Retinoic acid receptor alpha (Homo sapiens) (UniProt P10276); assay: ATG_RARa_TRANS: Attagene TRANS-FACTORIAL HepG2 Assay for human Retinoic Acid Receptor alpha (RARa) (AID 2283005)
Method in brief: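 HepG2 cells transiently transfected with multiple reporter units expressing chimeric RARα-GAL4 fusion, with GAL4-UAS-driven reporters. After 24 h compound exposure, reporter mRNA induction quantified by RT-PCR and capillary electrophoresis with fluorescent labeling; gain-of-signal fitted relative to DMSO control.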

[4] = biological target: Nuclear receptor subfamily 1 group I member 2 (Homo sapiens) (UniProt O75469); assay: ATG_PXR_TRANS: Attagene TRANS-FACTORIAL HepG2 Assay for human Pregnane X Receptor (PXR) (AID 2283008)
Method in brief: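 HepG2 cells transiently transfected with GAL4-UAS reporter units and PXR-Gal4 chimera, exposed 24 h. Reporter mRNA quantified by RT-PCR, fluorescent labelling, HpaI digestion and capillary electrophoresis; gain of signal vs DMSO.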

[5] = biological target: human RAR-related Orphan Receptor beta (RORb), RORB (gene 6096) (UniProt Q92753); assay: ATG_RORb_TRANS: Attagene TRANS-FACTORIAL HepG2 Assay for human RAR-related Orphan Receptor beta (RORb) (AID 2283010)
Method in brief: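 In this TRANS-format test, human HepG2 cells express chimeric NR-Gal4 fusion proteins driving GAL4-UAS reporters. After 24 h dosing, reporter transcripts are measured by fluorescent RT-PCR/capillary electrophoresis, with DMSO as negative control.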

[6] = biological target: human RAR-related Orphan Receptor gamma (RORg), RORC (gene 6097) (UniProt P51449); assay: ATG_RORg_TRANS: Attagene TRANS-FACTORIAL HepG2 Assay for human RAR-related Orphan Receptor gamma (RORg) (AID 2283011)
Method in brief: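 Transient MRTU transfection of HepG2 (TRANS format, exogenous NR-Gal4 chimera). 24 h dosing. Total RNA → oligo(dT) RT → PCR → 6-FAM labelling → HpaI cut → CE. Gain vs DMSO.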

[7] = biological target: Peroxisome proliferator-activated receptor gamma (Homo sapiens) (UniProt P37231); assay: ATG_PPARg_TRANS: Attagene TRANS-FACTORIAL HepG2 Assay for human Peroxisome Proliferator-activated Receptor-gamma (PPARg) (AID 2283007)
Method in brief: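 Twenty-four hours after chemical dosing of transiently transfected HepG2 cells, isolated RNA was converted to cDNA, reporter sequences amplified and 6-FAM-labelled, then HpaI-digested and analysed by capillary electrophoresis. Signal increase against DMSO was fitted.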

[8] = biological target: human Retinoic Acid Receptor gamma (RARg), RARG (gene 5916) (UniProt P13631); assay: ATG_RARg_TRANS: Attagene TRANS-FACTORIAL HepG2 Assay for human Retinoic Acid Receptor gamma (RARg) (AID 2283009)
Method in brief: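 HepG2, RARg-GAL4 TRANS system, 24 h exposure; reporter mRNA by RT-PCR + CE fluorescence; increase over DMSO.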

[9] = read-out: Intercellular Adhesion Molecule 1 (ICAM1), ICAM1 (gene 3383); assay: BSK_3C_ICAM1: BioMAP Diversity Plus: 3C Assay for Intercellular Adhesion Molecule 1 (ICAM1) Biomarker Activity (AID 2283003; active = hit-call score of the fitted dose curve at least 0.9, where 1 is the maximum; inactive = score below 0.9); conditions: primary human endothelial cells (HUVEC); actives raise or lower the signal
Method in brief: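 Human vascular endothelial primary cells, 3C conditions, 24 h treatment. ICAM-1 by ELISA.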

[10] = BSK_3C_Proliferation: Cell Proliferation Assessment in the BioMAP Diversity Plus: 3C Assay (AID 2283006; active = hit-call score of the fitted dose curve at least 0.9, where 1 is the maximum; inactive = score below 0.9;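 as to AC50: potency may reflect either rise or fall in cell number versus DMSO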); conditions: primary human endothelial cells (HUVEC)
Method in brief: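 Proliferation of human vascular endothelial primary cells after 48 h dosing, quantified as SRB-stained protein at 560 nm relative to DMSO.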

Measured: AC50

human RAR-related Orphan Receptor beta (RORb), RORB (gene 6096), sequence (Q92753 whole entry, looked up, the tested form may be a part): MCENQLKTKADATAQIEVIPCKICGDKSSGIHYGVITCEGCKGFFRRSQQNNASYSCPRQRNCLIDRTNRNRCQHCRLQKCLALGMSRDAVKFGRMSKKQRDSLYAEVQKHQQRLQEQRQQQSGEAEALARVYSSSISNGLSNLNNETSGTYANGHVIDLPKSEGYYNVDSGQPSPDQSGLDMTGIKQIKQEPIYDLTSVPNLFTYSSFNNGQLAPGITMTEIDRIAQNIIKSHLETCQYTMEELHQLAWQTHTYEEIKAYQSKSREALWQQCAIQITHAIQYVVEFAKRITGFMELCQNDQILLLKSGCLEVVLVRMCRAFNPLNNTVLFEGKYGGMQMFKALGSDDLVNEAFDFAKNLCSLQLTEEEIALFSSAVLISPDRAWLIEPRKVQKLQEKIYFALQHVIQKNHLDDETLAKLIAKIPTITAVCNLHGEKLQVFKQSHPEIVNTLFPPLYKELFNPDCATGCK
human Peroxisome Proliferator-activated Receptor delta (PPARd), PPARD (gene 5467), sequence (Q03181 whole entry, looked up, the tested form may be a part): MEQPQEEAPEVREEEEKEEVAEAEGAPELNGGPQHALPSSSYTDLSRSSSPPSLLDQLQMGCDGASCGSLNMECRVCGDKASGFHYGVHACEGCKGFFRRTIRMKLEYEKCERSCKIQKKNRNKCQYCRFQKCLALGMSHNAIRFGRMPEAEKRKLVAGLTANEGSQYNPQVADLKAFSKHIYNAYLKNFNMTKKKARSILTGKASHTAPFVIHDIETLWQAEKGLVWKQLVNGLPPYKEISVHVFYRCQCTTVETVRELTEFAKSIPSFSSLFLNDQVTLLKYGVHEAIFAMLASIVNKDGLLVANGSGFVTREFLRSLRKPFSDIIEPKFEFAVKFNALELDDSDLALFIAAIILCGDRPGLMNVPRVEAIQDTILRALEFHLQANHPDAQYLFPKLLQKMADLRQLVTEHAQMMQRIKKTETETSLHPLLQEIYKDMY
Retinoic acid receptor alpha (Homo sapiens), sequence (P10276 whole entry, looked up, the tested form may be a part): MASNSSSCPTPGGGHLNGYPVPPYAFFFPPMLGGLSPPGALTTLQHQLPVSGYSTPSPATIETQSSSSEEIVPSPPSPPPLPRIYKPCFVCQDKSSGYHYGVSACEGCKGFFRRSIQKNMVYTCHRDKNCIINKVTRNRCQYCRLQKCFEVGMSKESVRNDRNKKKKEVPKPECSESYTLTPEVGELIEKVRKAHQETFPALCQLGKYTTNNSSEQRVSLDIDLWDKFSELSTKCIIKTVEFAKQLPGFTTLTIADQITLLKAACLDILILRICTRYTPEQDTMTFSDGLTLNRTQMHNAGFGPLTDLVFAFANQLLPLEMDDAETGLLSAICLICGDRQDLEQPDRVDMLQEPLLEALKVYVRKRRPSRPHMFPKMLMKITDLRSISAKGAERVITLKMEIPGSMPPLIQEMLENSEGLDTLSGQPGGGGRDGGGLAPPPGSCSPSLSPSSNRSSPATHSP
human RAR-related Orphan Receptor gamma (RORg), RORC (gene 6097), sequence (P51449 whole entry, looked up, the tested form may be a part): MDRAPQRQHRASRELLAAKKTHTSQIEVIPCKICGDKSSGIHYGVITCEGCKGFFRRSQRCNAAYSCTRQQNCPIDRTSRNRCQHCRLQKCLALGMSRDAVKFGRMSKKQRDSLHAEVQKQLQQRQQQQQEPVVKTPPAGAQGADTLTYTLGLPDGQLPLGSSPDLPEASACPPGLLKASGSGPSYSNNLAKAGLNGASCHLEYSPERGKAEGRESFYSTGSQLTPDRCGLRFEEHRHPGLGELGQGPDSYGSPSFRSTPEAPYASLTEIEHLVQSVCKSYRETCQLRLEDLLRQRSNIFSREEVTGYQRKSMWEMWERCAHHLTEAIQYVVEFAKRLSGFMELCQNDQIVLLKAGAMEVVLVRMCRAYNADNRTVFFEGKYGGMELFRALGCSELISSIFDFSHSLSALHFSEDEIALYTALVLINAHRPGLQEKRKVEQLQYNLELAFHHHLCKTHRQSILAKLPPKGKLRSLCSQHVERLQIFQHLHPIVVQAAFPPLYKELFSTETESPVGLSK
Peroxisome proliferator-activated receptor gamma (Homo sapiens), sequence (P37231 whole entry, looked up): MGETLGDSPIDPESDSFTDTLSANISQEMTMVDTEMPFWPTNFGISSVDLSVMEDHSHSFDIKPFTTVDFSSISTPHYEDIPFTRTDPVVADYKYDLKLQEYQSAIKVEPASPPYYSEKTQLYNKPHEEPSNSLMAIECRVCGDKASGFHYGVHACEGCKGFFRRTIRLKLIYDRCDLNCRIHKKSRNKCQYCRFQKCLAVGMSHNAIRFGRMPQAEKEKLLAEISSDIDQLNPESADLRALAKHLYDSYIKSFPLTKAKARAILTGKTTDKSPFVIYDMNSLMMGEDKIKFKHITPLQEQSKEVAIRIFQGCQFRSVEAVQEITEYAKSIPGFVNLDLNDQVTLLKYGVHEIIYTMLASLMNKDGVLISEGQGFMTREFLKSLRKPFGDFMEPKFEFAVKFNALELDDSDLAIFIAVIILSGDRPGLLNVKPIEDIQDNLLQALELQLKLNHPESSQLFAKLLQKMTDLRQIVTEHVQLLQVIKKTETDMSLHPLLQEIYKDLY
human Retinoic Acid Receptor gamma (RARg), RARG (gene 5916), sequence (P13631 whole entry, looked up, the tested form may be a part): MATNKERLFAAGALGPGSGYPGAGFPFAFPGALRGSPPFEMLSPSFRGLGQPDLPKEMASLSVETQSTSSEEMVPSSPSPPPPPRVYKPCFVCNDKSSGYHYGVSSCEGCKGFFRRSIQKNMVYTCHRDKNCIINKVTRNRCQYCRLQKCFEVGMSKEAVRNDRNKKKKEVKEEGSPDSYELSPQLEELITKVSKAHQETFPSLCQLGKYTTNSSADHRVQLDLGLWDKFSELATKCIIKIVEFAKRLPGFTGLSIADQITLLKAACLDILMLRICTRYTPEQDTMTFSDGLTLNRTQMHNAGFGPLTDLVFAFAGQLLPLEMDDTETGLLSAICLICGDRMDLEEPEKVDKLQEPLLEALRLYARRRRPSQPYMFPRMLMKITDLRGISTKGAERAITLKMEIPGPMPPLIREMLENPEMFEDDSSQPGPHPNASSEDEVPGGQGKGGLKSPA
human Retinoic Acid Receptor beta (RARb), RARB (gene 5915), sequence (P10826 whole entry, looked up, the tested form may be a part): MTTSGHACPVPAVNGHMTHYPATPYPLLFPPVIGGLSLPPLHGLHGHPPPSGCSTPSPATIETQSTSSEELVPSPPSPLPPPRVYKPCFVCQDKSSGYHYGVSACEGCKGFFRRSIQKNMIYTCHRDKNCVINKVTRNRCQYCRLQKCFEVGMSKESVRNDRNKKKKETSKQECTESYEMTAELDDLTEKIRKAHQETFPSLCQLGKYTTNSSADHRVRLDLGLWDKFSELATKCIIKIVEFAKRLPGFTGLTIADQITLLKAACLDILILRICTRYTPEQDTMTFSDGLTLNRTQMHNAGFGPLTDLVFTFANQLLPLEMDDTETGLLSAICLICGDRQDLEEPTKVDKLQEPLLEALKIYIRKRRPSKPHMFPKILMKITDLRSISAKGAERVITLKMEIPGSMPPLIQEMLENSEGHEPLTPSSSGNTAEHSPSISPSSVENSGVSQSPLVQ
Nuclear receptor subfamily 1 group I member 2 (Homo sapiens), sequence (O75469 whole entry, looked up, the tested form may be a part): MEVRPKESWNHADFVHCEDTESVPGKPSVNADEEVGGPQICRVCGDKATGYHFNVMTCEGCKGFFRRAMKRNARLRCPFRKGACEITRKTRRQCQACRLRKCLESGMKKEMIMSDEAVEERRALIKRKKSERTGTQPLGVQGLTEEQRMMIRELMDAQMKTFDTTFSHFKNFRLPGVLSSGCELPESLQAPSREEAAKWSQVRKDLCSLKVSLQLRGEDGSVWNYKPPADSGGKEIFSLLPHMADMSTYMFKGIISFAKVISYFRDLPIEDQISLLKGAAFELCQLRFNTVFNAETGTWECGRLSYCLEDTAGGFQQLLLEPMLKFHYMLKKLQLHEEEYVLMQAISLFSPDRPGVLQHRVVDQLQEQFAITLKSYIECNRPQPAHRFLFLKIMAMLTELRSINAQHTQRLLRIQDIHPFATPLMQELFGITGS

CC1CCC(CO)CC1 (configuration not stated)
inactive: [1] | [2] | [3] | [4] | [5] | [6]

CC(C)(O)C(=O)c1ccccc1
inactive: [1] | [2] | [3] | [6]
active: [4] 30 µM

Brc1cc(Br)c(Oc2c(Br)cc(Br)c(Br)c2Br)cc1Br
inactive: [1] | [2] | [7] | [4] | [6]

CCOC(C)=O
inactive: [1] | [2] | [7] | [4] | [8] | [5] | [6]

O=C1OC2(c3ccccc31)c1cc(I)c(O)c(I)c1Oc1c2cc(I)c(O)c1I
inactive: [1] | [10] | [4] | [5] | [6]
active: [9] 12 µM | [4] 5.08 µM and 15.4 µM

COCN(COC)c1nc(N(COC)COC)nc(N(COC)COC)n1
inactive: [1] | [9] | [10] | [4] | [8]

FC(F)(F)N1C(F)(F)C(F)(F)OC(F)(F)C1(F)F
inactive: [1] | [2] | [3] | [7] | [5] | [6]

O=C(F)C(F)(F)C(F)(F)C(F)(F)C(F)F
inactive: [1] | [2] | [7] | [4]

O=C1c2ccccc2C(=O)c2c(O)c(O)cc(O)c21
active: [7] 31.9 µM | [4] 31.5 µM
inactive: [1] | [2] | [3] | [8] | [5]

c1cnc2c(c1)ccc1cccnc12
inactive: [1] | [2] | [3] | [7] | [4] | [8] | [5] | [6]
active: [4] 26.4 µM

Cc1cc(Cc2cc(C)cc(C(C)(C)C)c2O)c(O)c(C(C)(C)C)c1
active: [7] 12.6 µM | [4] 0.0594 µM
inactive: [1] | [2] | [3] | [8]

c1cc2cccc3c4cccc5cccc(c(c1)c23)c54
inactive: [1] | [2] | [7] | [4] | [5] | [6]

Cc1ccc2ccc3ccc(C)cc3c2c1
active: [4] 14.4 µM
inactive: [1] | [2] | [7] | [5] | [6]

CC(C)[C@@H]1CC[C@@H](C)C[C@H]1O
inactive: [1] | [2] | [7] | [4] | [5]

CCCCN(C)C
inactive: [1] | [2] | [3] | [4] | [8] | [5] | [6]

CCCCCCCCCCCC(=O)O
active: [7] 52.9 µM
inactive: [1] | [2] | [3] | [7] | [4] | [8]

Cc1[nH]nc2c1N=C(c1ccccc1Cl)c1cc([N+](=O)[O-])ccc1N2
inactive: [1] | [9] | [4] | [5]
active: [10] 0.547 µM

c1ccc(CNc2ncnc3c2ncn3C2CCCCO2)cc1 (configuration not stated)
inactive: [1] | [2] | [3] | [8]
active: [7] 70.6 µM | [4] 6.85 µM

COC(=O)C(F)(F)C(F)(F)C(F)(F)C(F)(F)C(F)(F)F
inactive: [1] | [2] | [4] | [8]

FC(F)(F)C1(F)C(F)(F)C(F)(F)C(F)(F)C1(F)F
inactive: [1] | [2] | [3] | [7] | [8] | [5] | [6]

CCCCCCCCCCCCCCCC(=O)OC
inactive: [1] | [2] | [3] | [7] | [4] | [8]

CC1COCc2cc3c(cc21)C(C)(C)C(C)C3(C)C (configuration not stated)
inactive: [1] | [2] | [8]
active: [7] 66.9 µM | [4] 2.14 µM

CN(C)c1ccc(C(=C2C=CC(=[N+](C)C)C=C2)c2ccccc2)cc1
active: [9] 0.337 µM | [10] 0.0248 µM | [7] 1.75 µM and 1.45 µM | [4] 3.02 µM
inactive: [1] | [6]

Nc1ccc(O)c(C(=O)O)c1
inactive: [1] | [2] | [7] | [4] | [8] | [5]

NCCN
inactive: [1] | [2] | [3] | [7] | [6]

C[N+](C)(CCCNS(=O)(=O)CCC(F)(F)C(F)(F)C(F)(F)C(F)(F)C(F)(F)C(F)(F)F)CC(=O)[O-]
active: [4] 0.00287 µM
inactive: [1] | [2] | [3] | [7] | [8]

COC(=O)CC(C(C)=O)C(=O)OC (configuration not stated)
inactive: [1] | [7] | [4] | [6]

Cc1cc(C(=C2C=CC(=Nc3ccc(S(=O)(=O)O)cc3)C=C2)c2ccc(Nc3ccc(S(=O)(=O)O)cc3)cc2)cc(S(=O)(=O)O)c1N
inactive: [1] | [7] | [4] | [5] | [6]

CCCCCCCCC(C)=O
inactive: [1] | [4] | [6]

OCC(CO)(CBr)CBr
inactive: [9] | [10]

NNC(=O)CCCCC(=O)NN
inactive: [1] | [4] | [8] | [5]
